Source: PubChem BioAssay AID686970 (National Center for Advancing Translational Sciences (NCATS), 2013)
The whole screen tested about 360,000 compounds, of which about 6,000 (1.7%) were called active. About 8% were inconclusive and are not listed. Calls come from the whole dose curve; as a rule, active = well fitted cell-killing curve with a large enough effect; inconclusive = small, poorly fitted or top-dose-only effect, or effect the other way; inactive = flat fitted curve, though single readings scatter. The list comes from a sample in which actives are over-represented; it also holds similar structures and randomly drawn compounds.

Assay: qHTS for induction of synthetic lethality in tumor cells producing 2HG: qHTS for the HT-1080-NT fibrosarcoma cell line; note: nearly all actives have a fitted effect of over 55% in size
Details: HT-1080-NT fibrosarcoma viability, CellTiter-Glo ATP luminescence, 48 h; series mostly up to 46.1 µM; activity, negative = less viability: at the top concentration
Source text: Unbiased genomic sequencing for 22 glioma genomes found recurrent mutation of IDH1 on chromosome 2q33, a gene encoding the cytosolic isoform of IDH1 associated with the tricarboxylic acid cycle (TCA) that catalyzes the oxidative decarboxylation of isocitrate, yielding alpha-ketoglutarate and CO2 via NADP+ to NADPH conversion. Subsequent studies confirmed the recurrent IDH mutations in up to 70% of secondary gliomas and in 10% of AML cases. In addition, the somatic mutation of cancer-associated IDH1 is a point mutation resulting in various amino-acid substituents at Arginine132 (IDH1 R132), a key residue found in the enzyme's active site that when mutated, results in the loss-of-function in metabolizing isocitrate but confers a gain-of-function to produce the oncometabolite 2-hydroxyglutarate (2HG). This in effect defines IDH1 as an oncogene and provides an extraordinary opportunity to discover chemical probes against mutant IDH1 that may translate into much needed new therapies for glioma and AML patients.
This assay aims to perform a synthetic lethal screen for chemical probes specific for 2HG-producing tumor cells using matched paired cell lines (1) HT-1080-NT fibrosarcoma cell line that overproduces 2HG and (2) HT-1080-IDH1KD cell line which has IDH1 expression knocked-down. Desirable compounds are toxic to the NT fibrosarcoma cells but not to the IDH1KD cell line. The data in this AID corresponds to the results of the qHTS against the HT-1080-NT fibrosarcoma cell line.
[1] Dang L, Jin S, Su SM. IDH mutations in glioma and acute myeloid leukemia. Trends of Mol Med. 2010; 16(9): 387-97.
[2] Dang L et al. Cancer-associated IDH1 mutations produce 2-hydroxyglutarate. Nature. 2010; 465(7300):966.
NIH Molecular Libraries Probe Production Centers Network [MLPCN]
NIH Chemical Genomics Center [NCGC]
Assay Submitter (PI): Lenny Dang Ph.D., Agios Pharmaceuticals
Suspensions of trypsinized HT-1080-NT cells were dispensed into white, tissue culture-treated, solid 1536-well plates at 5uL/well (750 cells/well final concentration) in RPMI medium supplemented with 5% FBS. Plates were incubated at 37 degrees C for 2 hours, after which 23 nL of compounds or DMSO were delivered to each well using a pin tool. Plates were then incubated at 37 degrees C for an additional 48 hours. CellTiter-Glo viability reagent (Promega) was dispensed into wells (2.5uL/well) and incubated at room temperature for 10 minutes. The plates were measured on a PerkinElmer ViewLux plate reader for luminescent signal (clear filter, 1 sec exp). DMSO-treated control wells and media-only (no cells) control wells were used to normalize %Activity of identified toxic compounds; DMSO-treated wells corresponded to 0%Activity (100% viability), while media-only controls were used to normalize 100%Activity (0% viability).
Concentration-response curves were fitted to the signals arising from the resulting luminescence. The concentration-effect curves were then classified based on curve quality (r2), response magnitude and degree of measured activity, and compounds were subsequently categorized based on their curve class.
Potency is the fitted concentration of half-maximal effect.

Row | Structure (SMILES) | Potency | activity, negative = less viability
1 | CN(C)CCNC(=O)/C(=C/c1cccc([N+](=O)[O-])c1)NC(=O)c1ccccc1 | – | 4.98% (inactive)
2 | COc1ccccc1CCNS(=O)(=O)c1cn(C)nc1C | – | 10.6% (inactive)
3 | CC(=O)OC[C@@H]1CN(Cc2ccccc2)C[C@H](n2cnc3c(NCc4ccco4)ncnc32)O1 | – | 1.85% (inactive)
4 | COc1cc2nc(N3CCCN(C)CC3)nc(NC3CC3)c2cc1OC | – | -21.4% (inactive)
5 | CCC1NC(=O)c2cccnc2-n2c1nc1ccc(C)cc1c2=O (stereo not drawn) | – | 16.5% (inactive)
6 | CCCCC(=O)NC(c1ccc(OC)c(OC)c1)c1ccc2cccnc2c1O (stereo not drawn) | 14.6 µM (active) | –
7 | O=C(Nc1cnn(Cc2ccc(Cl)cc2)c1)C1CCCC1 | – | -3.72% (inactive)
8 | O=C(Nc1cccc(C(F)(F)F)c1)c1ccc(N2CCNCC2)c([N+](=O)[O-])c1 | 16.4 µM (active) | –
9 | CCN(CC)CCNc1ccc(Cl)cc1[N+](=O)[O-] | – | -3.02% (inactive)
10 | CS(=O)(=O)/C(C#N)=C/c1cccn1S(=O)(=O)c1ccc([N+](=O)[O-])cc1 | – | 5.67% (inactive)
11 | CC1(Oc2ccccc2-c2ccno2)CCN(Cc2ccc(-c3ccccc3)o2)C1 (stereo not drawn) | – | -24.5% (inactive)
12 | CC(=O)C[C@@H]1OC[C@H](C)N1S(=O)(=O)c1ccc(C)cc1 | – | -0.0545% (inactive)
13 | Cc1cc(NC(=O)CSc2nnc(-c3ccco3)n2N)no1 | – | 2.26% (inactive)
14 | CCC(C(=O)OCC(=O)Nc1ccccc1-c1ccccc1)c1ccccc1 (stereo not drawn) | – | -1.42% (inactive)
15 | CCCCn1nnnc1C(c1cccc(OC)c1OC)N1CCN(C/C=C/c2ccccc2)CC1 (stereo not drawn) | – | -22.9% (inactive)
16 | COc1ccc2c(c1)c(=Cc1ccc(N(C)C)cc1)c1cc(-c3ccccc3)[n+](C)n12 | 13 µM (active) | –
17 | Cc1cccc(CNC(=O)c2sc(=O)n(Cc3ccccc3C)c2C)c1 | – | -14.7% (inactive)
18 | CCN(CC)C(=O)C1=C(C)N(Cc2ccc(F)cc2)C(=O)C(CC(=O)NC2CCCC2)C1 (stereo not drawn) | – | -1.24% (inactive)
19 | COc1ccc(OC)c(NC(=O)N[C@H](Cc2ccccc2)C(=O)NN)c1 | – | -17.7% (inactive)
20 | O=C(COC(=O)c1ccc(S(=O)(=O)N2CCCCCC2)cc1)Nc1ccccc1C(F)(F)F | – | -0.234% (inactive)
21 | CCNC(=O)C1(C)CCCN1C(=O)c1ccc(N(C)C)cc1 (stereo not drawn) | – | 14.3% (inactive)
22 | CNc1cnc(-c2cc(OC)c(OC)c(OC)c2)cn1 | – | -2.35% (inactive)
23 | OC(c1ccccc1)c1nc(/C=C/c2ccc(C(F)(F)F)cc2)cs1 (stereo not drawn) | – | -18.6% (inactive)
24 | O=C(NCCc1cccc(F)c1)C1CC(O)CN1C(=O)Nc1ccccc1 (stereo not drawn) | – | 5.15% (inactive)

Row | Structure (SMILES) | Potency | activity, negative = less viability
25 | COc1ccc(C(C(=O)NC2CCCCC2)N(C(=O)CCl)c2ccccc2Cl)cc1 (stereo not drawn) | 18.4 µM (active) | –
26 | CC1=C/C(=N\OS(=O)(=O)c2ccccc2)C=CC1=O | 20 µM (active) | –
27 | CC(C)CCC(=O)Nc1cc(S(=O)(=O)N2CCOCC2)ccc1N1CCCC1 | – | 4.49% (inactive)
28 | CCn1cc(CN2CCC(n3nccc3NC(=O)CCCc3ccccc3)CC2)c(C)n1 | – | -1.72% (inactive)
29 | Cc1ccc(CNC(=O)Nc2nnc([C@H]3C[C@H](O)[C@@H](CO)O3)s2)cc1 | – | 9.37% (inactive)
30 | O=C(N/N=C/c1ccccc1O)C1CCCC1 | – | -15.5% (inactive)
31 | O=C(CSc1ccc(Cl)cc1)NC1CC1 | – | -0.483% (inactive)
32 | CCOc1ccc2[nH]c(=O)c(CN(Cc3nnnn3Cc3ccccc3)CC3CCCO3)cc2c1 (stereo not drawn) | 6.31 µM (active) | –
33 | COc1ccc(C)cc1S(=O)(=O)N1CCN(S(=O)(=O)c2cc(C(=O)O)ccc2C)CC1 | – | -3.18% (inactive)
34 | CCNC(=O)C1(C)CCCN(C(=O)c2ccc3ccccc3n2)C1 (stereo not drawn) | – | 18.6% (inactive)
35 | CCC(C(=O)OCC(=O)Nc1c(Cl)cc(Cl)cc1Cl)c1ccccc1 (stereo not drawn) | – | -5.96% (inactive)
36 | CCN(C(=O)Nc1cccc2ccccc12)c1ccccc1 | – | -0.44% (inactive)
37 | CN(C)CCNC(=O)c1ccc(Cl)c2cc3ccccc3nc12 | 20.6 µM (active) | –
38 | O=C(C=CC(=O)Nc1ccc(F)cc1F)Nc1ccc(F)cc1F | – | 7.85% (inactive)
39 | CCCNC(=O)C1(C)CCCN(C(=O)c2cccc(OC(C)=O)c2C)C1 (stereo not drawn) | – | 0.104% (inactive)
40 | Cc1cccc(NC(=O)C(C)SCc2ccccc2)c1 (stereo not drawn) | – | -15.9% (inactive)
41 | COC(=O)Nc1nc2ccc(Sc3ccccc3)cc2[nH]1 | 1.16 µM (active) | –
42 | C#CCOCCOCCOCCNc1nc(N2CCN(C(=O)[C@H](C(C)C)n3cc(CCO)nn3)CC2)nc(N2CCN(C(=O)[C@H]([C@@H](C)CC)n3cc(CCCN=C(N)N)nn3)CC2)n1 | – | 13.2% (inactive)
43 | CC1(C)OC(=O)C2=C(C[C@@H](C3CCCC3)O[C@@H]2c2ccc(Cl)cc2)O1 | – | -0.447% (inactive)
44 | CCCCOCCCNC(=O)C[C@@H]1C[C@@]2(C(=O)OCC)CCCC=C2N(CCC2=CCCCC2)C1=O | 16.4 µM (active) | –
45 | COc1cc(NC(=O)c2[nH]cnc2C(N)=O)cc(C(=O)Nc2cccc(C(F)(F)F)c2)c1 | 18.4 µM (active) | –
46 | COc1ccc(S(=O)(=O)N2CCCCCC2)cc1NC(=O)Cc1ccc(OC)c(OC)c1 | – | -1.11% (inactive)
47 | CN(C)CCCN(C(=O)c1ccc(S(=O)(=O)N2CCCCCC2)cc1)c1nc2ccc(Br)cc2s1 | 18.4 µM (active) | –
48 | Cc1cc(OCC(=O)Nc2nccs2)c2c(C)c(C)c(=O)oc2c1 | – | 8.6% (inactive)
